Test results: PubChem BioAssay AID1159580 (chemical genetic matrix, 2015)
Where “and” joins values, the source holds several entries; their conditions need not be identical. Equal entries are not always repeated. Among all 5,500 compounds or so, about 2,000 (36%) were called active. Another 18% or so got no clear call; they are omitted. No stated cut-off is given here; in the data, active means normalized growth mostly below about 0.91 (no sharp cut-off); inconclusive means no clear call, values can overlap the other calls; inactive means mostly above about 0.92. The list shows a part of the results.

Assay: chemical genetic growth profiling, strain panel (AID 1159580);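 further: tested at 20 µM; growth read once vehicle control cultures reached saturation at 30 °C; 1 = growth at the plate median or of vehicle wells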
Settings: S. cerevisiae deletion strains, growth OD

Measured: normalized growth

CO[C@@]1(NC(=O)Cc2cccs2)C(=O)N2C(C(=O)O)=C(COC(N)=O)CS[C@@H]21
inactive: locus YAL013W, strain DEP1, stronger effect = lower value 1 | locus YAL021C, strain ccr4, stronger effect = lower value 0.939 | locus YAL026C, strain drs2, stronger effect = lower value 0.969 | locus YAL030W, strain snc1, stronger effect = lower value 0.982 | locus YBL061C, strain skt5, stronger effect = lower value 0.97 | locus YBR009C, strain hhf1, stronger effect = lower value 1.02 | locus YBR021W, strain FUR4, stronger effect = lower value 1.01 | locus YBR023C, strain chs3, stronger effect = lower value 0.971 | locus YBR171W, strain sec66, stronger effect = lower value 0.968 | locus YBR229C, strain ROT2, stronger effect = lower value 1.01 | locus YBR231C, strain swc5, stronger effect = lower value 1.03 | locus YBR279W, strain paf1, stronger effect = lower value 0.972 | locus YCL011C, strain gbp2, stronger effect = lower value 0.976 | locus YCL016C, strain dcc1, stronger effect = lower value 0.955 | locus YCL029C, strain bik1, stronger effect = lower value 0.995 | locus YCL069W, strain vba3, stronger effect = lower value 0.989 | locus YCR088W, strain abp1, stronger effect = lower value 0.975 | locus YDL005C, strain med2, stronger effect = lower value 0.981 | locus YDL035C, strain GPR1, stronger effect = lower value 1.01 | locus YDL040C, strain nat1, stronger effect = lower value 0.981 | locus YDL074C, strain BRE1, stronger effect = lower value 1.02 | locus YDL101C, strain DUN1, stronger effect = lower value 1.01 | locus YDL134C, strain PPH21, stronger effect = lower value 1 | locus YDL185W, strain tfp1, stronger effect = lower value 0.994 | locus YDL192W, strain arf1, stronger effect = lower value 1 | locus YDR001C, strain nth1, stronger effect = lower value 0.971 | locus YDR069C, strain doa4, stronger effect = lower value 0.963 | locus YDR101C, strain arx1, stronger effect = lower value 0.984 | locus YDR137W, strain rgp1, stronger effect = lower value 0.94 | locus YDR150W, strain NUM1, stronger effect = lower value 1.01 | locus YDR159W, strain sac3, stronger effect = lower value 0.943 | locus YDR162C, strain NBP2, stronger effect = lower value 1 | locus YDR195W, strain ref2 0.98 | locus YDR297W, strain sur2, stronger effect = lower value 0.998 | locus YDR318W, strain mcm21, stronger effect = lower value 0.992 | locus YDR334W, strain swr1, stronger effect = lower value 0.97 | locus YDR335W, strain msn5, stronger effect = lower value 0.955 | locus YDR388W, stronger effect = lower value 0.99 | locus YDR392W, strain spt3, stronger effect = lower value 0.838 | locus YDR502C, strain sam2, stronger effect = lower value 0.991 | locus YEL003W, strain gim4, stronger effect = lower value 0.983 | locus YEL037C, strain rad23, stronger effect = lower value 0.97 | locus YEL061C, strain CIN8 (second series), stronger effect = lower value 0.976 | locus YEL061C, strain CIN8, stronger effect = lower value 1.01 | locus YER015W, strain faa2, stronger effect = lower value 0.99 | locus YER016W, strain bim1, stronger effect = lower value 0.949 | locus YER110C, stronger effect = lower value 0.997 | locus YER111C, strain swi4, stronger effect = lower value 0.96 | locus YER155C, strain BEM2 (second series), stronger effect = lower value 0.977 | locus YER155C, strain BEM2, stronger effect = lower value 1 | locus YER167W, strain BCK2, stronger effect = lower value 1 | locus YFR010W, strain ubp6, stronger effect = lower value 1.01 | locus YGL078C, strain dbp3, stronger effect = lower value 0.986 | locus YGL086W, strain mad1, stronger effect = lower value 0.987 | locus YGL167C, strain pmr1, stronger effect = lower value 0.978 | locus YGL173C, strain kem1, stronger effect = lower value 0.987 | locus YGL227W, strain vid30, stronger effect = lower value 0.98 | locus YGL240W, strain doc1, stronger effect = lower value 1 | locus YGL248W, strain PDE1, stronger effect = lower value 1.01 | locus YGL253W, strain hxk2, stronger effect = lower value 0.978 | locus YGR078C, strain PAC10, stronger effect = lower value 1.01 | locus YGR135W, strain pre9, stronger effect = lower value 0.989 | locus YGR252W, strain gcn5, stronger effect = lower value 0.982 | locus YHR013C, strain ard1, stronger effect = lower value 0.935 | locus YHR027C, strain rpn1, stronger effect = lower value 1.01 | locus YHR030C, strain SLT2, stronger effect = lower value 1.01 and 1.08 | locus YHR079C, strain IRE1 (second series), stronger effect = lower value 0.995 | locus YHR079C, strain IRE1, stronger effect = lower value 1.08 | locus YHR094C, strain hxt1, stronger effect = lower value 0.984 | locus YHR129C, strain ARP1, stronger effect = lower value 1 | locus YHR142W, strain chs7, stronger effect = lower value 0.936 | locus YHR200W, strain rpn10, stronger effect = lower value 0.994 | locus YIL066C, strain RNR3, stronger effect = lower value 1.01 | locus YIL073C, strain SPO22, stronger effect = lower value 1.01 | locus YIL125W, strain kgd1, stronger effect = lower value 0.995 | locus YIR030C, strain dcg1, stronger effect = lower value 0.996 | locus YJL092W, strain hpr5, stronger effect = lower value 0.989 | locus YJL095W, strain BCK1 (second series), stronger effect = lower value 0.967 | locus YJL095W, strain BCK1, stronger effect = lower value 1.01 and 1.06 | locus YJL115W, strain asf1, stronger effect = lower value 0.969 | locus YJL129C, strain trk1, stronger effect = lower value 0.914 | locus YJL134W, strain LCB3, stronger effect = lower value 1.01 | locus YJL154C, strain vps35, stronger effect = lower value 0.973 | locus YJL164C, strain tpk1, stronger effect = lower value 0.98 | locus YJL166W, strain qcr8, stronger effect = lower value 0.987 | locus YJL168C, strain set2, stronger effect = lower value 0.992 | locus YJL187C, strain SWE1 (second series), stronger effect = lower value 1.01 | locus YJR043C, strain POL32, stronger effect = lower value 0.986
